Reference: PMC4242493, “Sequence specificity incompletely defines the genome-wide occupancy of Myc”
Whole data set: some 33,000 sequences, median “normalized occupancy” near 0.075, cut for the highest 2% near 0.095. The full list was thinned out, with the highest values kept by preference.

These sequences were tested against MaxL homodimer (Homo sapiens, UniProt P61244 1-160) (assay: universal protein-binding microarray (PBM); PBS-based mixture, 10 nM His-tagged protein dimer, 2% milk, 200 ng/uL BSA, 50 ng/uL salmon testes DNA, 0.02% TX-100; detection with Alexa 488 anti-His antibody;; high values mean tight binding). Details: protein: recombinant; tags: C-terminal His-tag (pET21a); chain copies: 2; dsDNA, one strand shown.
Chain of MaxL homodimer (P61244 whole entry): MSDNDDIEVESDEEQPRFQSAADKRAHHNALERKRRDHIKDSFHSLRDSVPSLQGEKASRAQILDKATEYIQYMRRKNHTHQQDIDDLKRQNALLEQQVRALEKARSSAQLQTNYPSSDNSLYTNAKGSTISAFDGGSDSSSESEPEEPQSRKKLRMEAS
Procedure, shortened: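 His-tagged protein dimer at 10 nM was incubated on Agilent 4 x 44 K arrays with the 'all 10-mer' universal design. Bound protein was tagged with 10 ng/μL fluorophore-conjugated anti-His antibody, and arrays were scanned on a GenePix 4400A. Binding occupancy for each 8-mer is its fluorescence intensity normalised to the highest-ranked 8-mer's intensity.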
Work on CTAACATC yielded a binding signal of 0.0796 normalized occupancy. Sequence CCCGTGTC has a binding signal of 0.0814 normalized occupancy. In the case of CACGAGAC, the binding signal is reported as 0.1 normalized occupancy. Work on TACATGAA yielded a binding signal of 0.0793 normalized occupancy. ACATGCCT showed a binding signal of 0.0828 normalized occupancy. For TACGCTGA, the binding signal was 0.0736 normalized occupancy. AACAATGC was tested, and the binding signal was 0.0816 normalized occupancy. For GAGATGCC, the binding signal was 0.0786 normalized occupancy. GGCATTTA was tested, and the binding signal was 0.0801 normalized occupancy. GCCCCCCC was tested, and the binding signal was 0.0757 normalized occupancy. Sequence CGTGTGGC has a binding signal of 0.0953 normalized occupancy. ACAGGTGA gave a binding signal of 0.084 normalized occupancy. With GGATGCGA the binding signal was 0.0783 normalized occupancy. In the case of AATGTTTA, the binding signal is reported as 0.0748 normalized occupancy. ACGCCATG gave a binding signal of 0.102 normalized occupancy. CCACGTAG was tested, and the binding signal was 0.0817 normalized occupancy. For GGACGTTA, the binding signal was 0.0789 normalized occupancy. TCTGTTAA was tested, and the binding signal was 0.0739 normalized occupancy. ACGTGTCC gave a binding signal of 0.0932 normalized occupancy. Work on AACAGGAT yielded a binding signal of 0.0759 normalized occupancy. Work on GATGTGGA yielded a binding signal of 0.0847 normalized occupancy. AGGCGTGA showed a binding signal of 0.0829 normalized occupancy. ACATCACC showed a binding signal of 0.0798 normalized occupancy. Sequence AATGAGTA has a binding signal of 0.077 normalized occupancy. Work on ACAACTGT yielded a binding signal of 0.0734 normalized occupancy. GCGCACGA was tested, and the binding signal was 0.093 normalized occupancy. CACGCATA gave a binding signal of 0.0976 normalized occupancy. For TATGTGAA, the binding signal was 0.0871 normalized occupancy. Sequence AACGTTGT has a binding signal of 0.0817 normalized occupancy. ACGCACGC was tested, and the binding signal was 0.109 normalized occupancy. GAATGTGC gave a binding signal of 0.0815 normalized occupancy. Sequence ATAACGTG has a binding signal of 0.113 normalized occupancy. CATGCGCA gave a binding signal of 0.125 normalized occupancy. For GACCATAC, the binding signal was 0.0805 normalized occupancy. In the case of CCGTGACC, the binding signal is reported as 0.075 normalized occupancy. AACATGGT showed a binding signal of 0.0843 normalized occupancy. CCTGTGCG gave a binding signal of 0.0733 normalized occupancy. In the case of AGTGGTCA, the binding signal is reported as 0.0751 normalized occupancy. GAATTACC gave a binding signal of 0.072 normalized occupancy. ACCCACGC was tested, and the binding signal was 0.105 normalized occupancy. ACGTGCTA was tested, and the binding signal was 0.109 normalized occupancy. In the case of CACGTAGG, the binding signal is reported as 0.0797 normalized occupancy. Sequence AACGCGGC has a binding signal of 0.0757 normalized occupancy. In the case of CAATTAAA, the binding signal is reported as 0.0744 normalized occupancy. For CTCTCGAA, the binding signal was 0.0729 normalized occupancy. Sequence CAATGTGG has a binding signal of 0.097 normalized occupancy. CGGACCCC showed a binding signal of 0.0732 normalized occupancy. For ACACATGT, the binding signal was 0.127 normalized occupancy. In the case of ATATGCTC, the binding signal is reported as 0.0928 normalized occupancy. GATGTGAC showed a binding signal of 0.0817 normalized occupancy. In the case of ATGTGCAC, the binding signal is reported as 0.0959 normalized occupancy. For AAGGTGTA, the binding signal was 0.0773 normalized occupancy. In the case of ACCTCGTA, the binding signal is reported as 0.0827 normalized occupancy. CTCTCAGC was tested, and the binding signal was 0.0719 normalized occupancy. For CATGCTTC, the binding signal was 0.106 normalized occupancy. In the case of CCACACGG, the binding signal is reported as 0.0835 normalized occupancy. Sequence CATTTGTA has a binding signal of 0.0834 normalized occupancy. Work on CACACGCG yielded a binding signal of 0.124 normalized occupancy. ATTGTAAC showed a binding signal of 0.0837 normalized occupancy. Sequence AAACGTGG has a binding signal of 0.123 normalized occupancy. In the case of AACACATT, the binding signal is reported as 0.0903 normalized occupancy. CATCCACA gave a binding signal of 0.0859 normalized occupancy. AATGCATA was tested, and the binding signal was 0.0839 normalized occupancy. CTCATGGC showed a binding signal of 0.0965 normalized occupancy. CAGGCTGA showed a binding signal of 0.0746 normalized occupancy. With CCTCATGA the binding signal was 0.0951 normalized occupancy. Sequence AGCGTGTG has a binding signal of 0.0954 normalized occupancy. AGGCGCGC was tested, and the binding signal was 0.0762 normalized occupancy. Work on CACGCTAC yielded a binding signal of 0.0972 normalized occupancy. CACACCCA was tested, and the binding signal was 0.0877 normalized occupancy. AGAGCATC showed a binding signal of 0.0755 normalized occupancy. In the case of GCCTACCC, the binding signal is reported as 0.0797 normalized occupancy. Sequence CAACCGTC has a binding signal of 0.075 normalized occupancy. ACATGGAG showed a binding signal of 0.0868 normalized occupancy. Work on AGTACAGG yielded a binding signal of 0.0787 normalized occupancy. With GTGTGTCA the binding signal was 0.0887 normalized occupancy. CGTGCGTC showed a binding signal of 0.0896 normalized occupancy. Sequence AACATATG has a binding signal of 0.1 normalized occupancy. For ACGTGTAC, the binding signal was 0.0984 normalized occupancy. Work on ACGTGCCA yielded a binding signal of 0.115 normalized occupancy. GAGTGATA gave a binding signal of 0.0802 normalized occupancy. For AAGTGATC, the binding signal was 0.0794 normalized occupancy. For AAGTGCAC, the binding signal was 0.0774 normalized occupancy. In the case of CATCGTGC, the binding signal is reported as 0.0886 normalized occupancy. For AACCCATG, the binding signal was 0.0961 normalized occupancy. Work on AAGCATAC yielded a binding signal of 0.0751 normalized occupancy. ATGATGTG gave a binding signal of 0.088 normalized occupancy. CATCCCTC showed a binding signal of 0.0774 normalized occupancy. AGCCCTCC showed a binding signal of 0.0723 normalized occupancy. ACAAACCT was tested, and the binding signal was 0.0779 normalized occupancy. ACACGATA showed a binding signal of 0.0824 normalized occupancy. For AGAGTTAA, the binding signal was 0.0737 normalized occupancy. With CAAACCTC the binding signal was 0.0765 normalized occupancy. Work on GCACGCGC yielded a binding signal of 0.15 normalized occupancy. Sequence AGCACACG has a binding signal of 0.0942 normalized occupancy. In the case of ATAGCATC, the binding signal is reported as 0.0799 normalized occupancy. Sequence ATACACGA has a binding signal of 0.0889 normalized occupancy. CAGGTGAC was tested, and the binding signal was 0.0878 normalized occupancy. For ATTAAGGA, the binding signal was 0.0744 normalized occupancy. In the case of CTGTGTGA, the binding signal is reported as 0.0738 normalized occupancy. Work on ACGAGGCT yielded a binding signal of 0.0805 normalized occupancy. Work on ATTCTACC yielded a binding signal of 0.0801 normalized occupancy. For ACTGTTCA, the binding signal was 0.073 normalized occupancy. With ACATGGGA the binding signal was 0.0901 normalized occupancy. In the case of CCCACGAA, the binding signal is reported as 0.0758 normalized occupancy. Work on CTACACAC yielded a binding signal of 0.093 normalized occupancy. CTATGCTC showed a binding signal of 0.0822 normalized occupancy. AACGCCCG showed a binding signal of 0.0749 normalized occupancy. Sequence CAACGTAG has a binding signal of 0.0762 normalized occupancy. For AAATGACC, the binding signal was 0.0764 normalized occupancy. Sequence CATCATGG has a binding signal of 0.0895 normalized occupancy. With GAGACATA the binding signal was 0.0802 normalized occupancy. Work on ATCGTGTG yielded a binding signal of 0.0889 normalized occupancy. In the case of AATCATCC, the binding signal is reported as 0.083 normalized occupancy. Sequence CGCATCCG has a binding signal of 0.0736 normalized occupancy. Sequence CACATGTA has a binding signal of 0.147 normalized occupancy. CAACGCGC gave a binding signal of 0.0787 normalized occupancy. For CATGTGCA, the binding signal was 0.149 normalized occupancy. GACAGTAA gave a binding signal of 0.0794 normalized occupancy. For ATCCATGC, the binding signal was 0.0942 normalized occupancy. ACTTTGTC showed a binding signal of 0.0738 normalized occupancy. Sequence CAGCAGAG has a binding signal of 0.0727 normalized occupancy. With CTCGCGTA the binding signal was 0.0788 normalized occupancy. Work on AGCGTGGC yielded a binding signal of 0.108 normalized occupancy. GCTTACCA was tested, and the binding signal was 0.0723 normalized occupancy. In the case of AATGTGAG, the binding signal is reported as 0.0853 normalized occupancy. For CTCGTGTA, the binding signal was 0.103 normalized occupancy. Work on AACCCGAG yielded a binding signal of 0.0727 normalized occupancy. Sequence AGTGCTCA has a binding signal of 0.0761 normalized occupancy. Work on GACGACGA yielded a binding signal of 0.0747 normalized occupancy. Work on ACTAACCT yielded a binding signal of 0.0752 normalized occupancy. GATGATTA was tested, and the binding signal was 0.0816 normalized occupancy. ATGCGGAG was tested, and the binding signal was 0.0844 normalized occupancy. AACGTGGG showed a binding signal of 0.114 normalized occupancy. Work on CAAGTGTG yielded a binding signal of 0.086 normalized occupancy. ACGGTAGA showed a binding signal of 0.0739 normalized occupancy. CGCGTGAC was tested, and the binding signal was 0.134 normalized occupancy. For ACGACGTA, the binding signal was 0.0786 normalized occupancy. Sequence ACATTTGA has a binding signal of 0.0788 normalized occupancy. Work on ACATGAAC yielded a binding signal of 0.0866 normalized occupancy. Work on ACTAACAA yielded a binding signal of 0.0766 normalized occupancy. GAGTGGCC gave a binding signal of 0.073 normalized occupancy. For CAGAGACA, the binding signal was 0.0742 normalized occupancy. CTACACGA was tested, and the binding signal was 0.0821 normalized occupancy. In the case of TCATGCCA, the binding signal is reported as 0.0861 normalized occupancy. Work on ATTCCACA yielded a binding signal of 0.0794 normalized occupancy. AAAACGTA was tested, and the binding signal was 0.0744 normalized occupancy. GCAATCTA gave a binding signal of 0.0722 normalized occupancy. Sequence ACGTGACC has a binding signal of 0.103 normalized occupancy. GGTTCTAC was tested, and the binding signal was 0.0735 normalized occupancy. With CCGCACGG the binding signal was 0.0742 normalized occupancy. For AAACATAC, the binding signal was 0.0888 normalized occupancy. In the case of AAGAAGGA, the binding signal is reported as 0.0794 normalized occupancy. CCGCATGC showed a binding signal of 0.128 normalized occupancy. Sequence GCACATAC has a binding signal of 0.0803 normalized occupancy. Work on CGTACTGA yielded a binding signal of 0.0729 normalized occupancy. Sequence CAGCATGC has a binding signal of 0.126 normalized occupancy. Work on CGACGTGA yielded a binding signal of 0.0883 normalized occupancy. With TAACTAGA the binding signal was 0.0765 normalized occupancy. In the case of ACGTGGGC, the binding signal is reported as 0.1 normalized occupancy. In the case of ACCCACGG, the binding signal is reported as 0.0796 normalized occupancy. AATATGGC was tested, and the binding signal was 0.0866 normalized occupancy. CATGGCAA showed a binding signal of 0.0963 normalized occupancy. With ATACGAGA the binding signal was 0.0785 normalized occupancy. In the case of ACCGCGTA, the binding signal is reported as 0.0727 normalized occupancy. ACATGCAC gave a binding signal of 0.0954 normalized occupancy. For CCTGCATC, the binding signal was 0.0807 normalized occupancy. For GAATCCTA, the binding signal was 0.0741 normalized occupancy. Work on GATGTAGA yielded a binding signal of 0.0799 normalized occupancy. AACCACTA gave a binding signal of 0.0774 normalized occupancy. GGCTTCCA showed a binding signal of 0.0728 normalized occupancy. With CAACGCGA the binding signal was 0.0767 normalized occupancy. Sequence GCACGCCC has a binding signal of 0.0848 normalized occupancy. In the case of AGCGTTCA, the binding signal is reported as 0.0757 normalized occupancy.
